Drawing on PubChem BioAssay (NCI), this text covers growth for six compounds.

“And” between values parts separate entries of the source, which are not always exact repeats. Equal entries are not always repeated. The panel holds about 83,000 compounds, 20% with a hit somewhere; the sample as a whole holds those more often.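 Cells were grown in 96-well plates and exposed to the test compound at a single concentration for 48 hours; results are reported as percent growth, with values below 10 considered active.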 The source made the active and inactive calls.

Some test systems named below: HCT-15 colon; HT29 colon; SNB-75 CNS; SNB-19 CNS; U251 CNS; PC-3 prostate; SK-MEL-5 melanoma; UACC-62 melanoma; LOX IMVI melanoma; SK-MEL-28 melanoma; SK-MEL-2 melanoma; EKVX NSCLC; SN12C renal; TK-10 renal; ACHN renal; CAKI-1 renal; A498 renal; CCRF-CEM leukemia; MOLT-4 leukemia; UO-31 renal.
What all share (test): NCI-60 one-dose screen, 48 h (100 = growth as untreated, 0 = no growth, -100 = all killed)
What all share (conditions): 10 µM unless noted

As for `Nc1nc(Cl)nc2c1ncn2C1OC(CO)C(O)C1O` (configuration not stated), the growth with HCT-15 colon is 60.8% (inactive) and 68.4% (inactive); in the assay with HT29 colon it was 105% (inactive) and 87.7% (inactive); in the assay with SNB-75 CNS, 105% (inactive) and 91.5% (inactive); with SNB-19 CNS, 52% (inactive) and 53.5% (inactive); with U251 CNS, 74.6% (inactive) and 64.1% (inactive); in the assay on PC-3 prostate, 65.6% (inactive) and 67.5% (inactive). The growth in the assay on SK-MEL-5 melanoma was 67.6% (inactive) and 52.4% (inactive); in the assay with UACC-62 melanoma, 90.1% (inactive) and 80.5% (inactive); in the assay with LOX IMVI melanoma, 88.7% (inactive) and 66.6% (inactive); in the assay with SK-MEL-28 melanoma, 64.6% (inactive) and 75.2% (inactive); in the assay on SK-MEL-2 melanoma, 82.9% (inactive); in the assay on EKVX NSCLC, 102% (inactive) and 110% (inactive). The growth in the assay with SN12C renal is 30.2% (inactive) and 28.3% (inactive); in the assay with TK-10 renal it was 82.4% (inactive) and 87.6% (inactive); with ACHN renal, 65.9% (inactive) and 61.9% (inactive); in the assay with CAKI-1 renal it was 25.9% (inactive) and 41% (inactive); in the assay with A498 renal, 96.6% (inactive); with CCRF-CEM leukemia, 0.283% (active) and -17% (active). In the assay with MOLT-4 leukemia, the growth is 2.75% (active) and 3.08% (active).

For `CCN(CC)CC(=O)Nc1ccc2ncnc(Nc3ccc(Oc4cccc(F)c4)c(Cl)c3)c2c1`, the growth in the assay with HCT-15 colon was 17.6% (inactive); with HT29 colon it was 14.4% (inactive); in the assay on SNB-75 CNS, 66.4% (inactive); with SNB-19 CNS it was 72.2% (inactive); in the assay on U251 CNS, 45.2% (inactive); with PC-3 prostate it was 44.7% (inactive). The growth with SK-MEL-5 melanoma is 58.4% (inactive); with UACC-62 melanoma it was 86.9% (inactive); in the assay on LOX IMVI melanoma, -42% (active); with SK-MEL-28 melanoma, 81.3% (inactive); with SK-MEL-2 melanoma, 90.9% (inactive); with EKVX NSCLC, 42.8% (inactive). For the same compound, the growth is 67.8% (inactive) with SN12C renal; 51.9% (inactive) in the assay on TK-10 renal; 41.6% (inactive) in the assay on ACHN renal; 46.6% (inactive) in the assay with CAKI-1 renal; 44.2% (inactive) with A498 renal; 41.8% (inactive) in the assay with MOLT-4 leukemia.

Consider `O=C1/C(=C/c2ccccc2[N+](=O)[O-])Cc2ccccc21`, for which the growth was -56.9% (active) and 5.02% (active) in the assay with HCT-15 colon; -44% (active) and -37.1% (active) with HT29 colon; 40.8% (inactive) and 43.5% (inactive) in the assay with SNB-75 CNS; 93.7% (inactive) and 74.1% (inactive) with SNB-19 CNS; 24.9% (inactive) and 32.7% (inactive) in the assay on U251 CNS; 27.2% (inactive) and 30.4% (inactive) in the assay with PC-3 prostate. Also, the growth is 47.2% (inactive) and 69.5% (inactive) in the assay on SK-MEL-5 melanoma; 29.5% (inactive) and 25.5% (inactive) in the assay on UACC-62 melanoma; -61.1% (active) and 5.09% (active) with LOX IMVI melanoma; 45.9% (inactive) and 4.22% (active) with SK-MEL-28 melanoma; 68.4% (inactive) and 80.5% (inactive) with SK-MEL-2 melanoma; 20.3% (inactive) and 48.5% (inactive) in the assay on SN12C renal. Moreover, the growth with UO-31 renal is -66.2% (active) and 25.9% (inactive); in the assay with TK-10 renal it was -15.6% (active) and 21.2% (inactive); in the assay on ACHN renal it was -23.9% (active) and -43.3% (active); in the assay on CAKI-1 renal, -10.6% (active) and -9.61% (active); in the assay with A498 renal, -18.3% (active) and 14.1% (inactive); with CCRF-CEM leukemia it was -0.132% (active) and 4.53% (active). Besides, the growth in the assay with MOLT-4 leukemia is -1.54% (active) and 13.5% (inactive).

Regarding `Cc1nnc(NS(=O)(=O)c2ccc(N=Nc3ccc(N)nc3N)cc2)s1`, the growth with HCT-15 colon is 99.7% (inactive) and 107% (inactive); with HT29 colon, 108% (inactive) and 104% (inactive); in the assay with SNB-75 CNS it was 92% (inactive) and 89.6% (inactive); with SNB-19 CNS it was 100% (inactive) and 112% (inactive); in the assay with U251 CNS, 105% (inactive) and 106% (inactive); in the assay with PC-3 prostate, 93.8% (inactive) and 98.2% (inactive). Further, the growth was 117% (inactive) in the assay on SK-MEL-5 melanoma; 97% (inactive) and 111% (inactive) in the assay on UACC-62 melanoma; 93.2% (inactive) and 101% (inactive) in the assay with LOX IMVI melanoma; 111% (inactive) and 116% (inactive) with SK-MEL-28 melanoma; 104% (inactive) and 116% (inactive) with SK-MEL-2 melanoma; 104% (inactive) and 105% (inactive) with EKVX NSCLC. For the same compound, the growth is 92.3% (inactive) and 105% (inactive) in the assay on SN12C renal; 112% (inactive) and 111% (inactive) in the assay with TK-10 renal; 103% (inactive) and 110% (inactive) in the assay on ACHN renal; 98% (inactive) and 96% (inactive) with CAKI-1 renal; 99.7% (inactive) and 123% (inactive) with A498 renal; 100% (inactive) and 105% (inactive) with CCRF-CEM leukemia. For the same compound, in the assay on MOLT-4 leukemia, the growth is 102% (inactive) and 96.3% (inactive).

With `COc1cc2c(cc1OCCCOC1=C=C=C(c3ccc4c(c3)c3cc(-c5ccc(OCCCOc6cc7c(cc6OC)C(=O)N6CCC[C@H]6C=N7)cc5)ccc3n4S(=O)(=O)c3ccc(C)cc3)C=C1)N=C[C@@H]1CCCN1C2=O`, the growth with HCT-15 colon is 69.4% (inactive); in the assay on HT29 colon it was 37.7% (inactive); in the assay with SNB-75 CNS, 4.32% (active); in the assay with SNB-19 CNS it was 61.6% (inactive); in the assay with U251 CNS, -29.8% (active); with PC-3 prostate it was 42.7% (inactive). Also, the growth in the assay on SK-MEL-5 melanoma is 39% (inactive); with UACC-62 melanoma it was -14.1% (active); with LOX IMVI melanoma, -14.5% (active); in the assay on SK-MEL-28 melanoma it was 64.8% (inactive); in the assay on SK-MEL-2 melanoma, -20.6% (active); in the assay with EKVX NSCLC, 94.5% (inactive). In addition, the growth in the assay with SN12C renal is -17.2% (active); in the assay on TK-10 renal, 221% (inactive); in the assay on ACHN renal, 7.74% (active); in the assay on CAKI-1 renal, -19.8% (active); in the assay on A498 renal, 76.9% (inactive); in the assay with CCRF-CEM leukemia it was 40.3% (inactive). The growth in the assay with MOLT-4 leukemia was -11.6% (active).

Regarding `CC(=O)c1nn(-c2ccccc2)/c(=N/N=Cc2cn(-c3ccccc3)nc2-c2cc3ccccc3oc2=O)s1`, the growth in the assay on HCT-15 colon was 98.1% (inactive); in the assay on HT29 colon, 109% (inactive); in the assay with SNB-75 CNS, 104% (inactive); in the assay with SNB-19 CNS, 103% (inactive); in the assay on U251 CNS, 91.6% (inactive); with PC-3 prostate, 101% (inactive). Moreover, the growth with SK-MEL-5 melanoma is 101% (inactive); in the assay on UACC-62 melanoma, 92.9% (inactive); in the assay with LOX IMVI melanoma, 98.9% (inactive); in the assay with SK-MEL-28 melanoma, 111% (inactive); in the assay on SK-MEL-2 melanoma it was 103% (inactive); in the assay with EKVX NSCLC, 97.2% (inactive). Further, the growth is 105% (inactive) in the assay on SN12C renal; 103% (inactive) in the assay on TK-10 renal; 101% (inactive) with ACHN renal; 88.5% (inactive) in the assay on CAKI-1 renal; 120% (inactive) in the assay on A498 renal; 95.9% (inactive) in the assay with MOLT-4 leukemia.
